Screening data from PubChem BioAssay.
In the library only some 2.4% were active in any assay of this set; here they are far more common.
Cruzain inh Det – blocks cruzain activity in presence of Triton detergent | AID 1478 | 0.43% of 200,000 active | Potency, µM, inactives show max response, negative = inhibition, actives largely listed as inhibitors | P25779 | purified cruzain, Z-FR-AMC fluorescence, 0.01% Triton;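 further: plate controls were neutral wells for no effect and buffer without enzyme for full effect; nearly all actives have a fitted effect of over 40% in size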
Target sequence (P25779 123-467 limits assumed): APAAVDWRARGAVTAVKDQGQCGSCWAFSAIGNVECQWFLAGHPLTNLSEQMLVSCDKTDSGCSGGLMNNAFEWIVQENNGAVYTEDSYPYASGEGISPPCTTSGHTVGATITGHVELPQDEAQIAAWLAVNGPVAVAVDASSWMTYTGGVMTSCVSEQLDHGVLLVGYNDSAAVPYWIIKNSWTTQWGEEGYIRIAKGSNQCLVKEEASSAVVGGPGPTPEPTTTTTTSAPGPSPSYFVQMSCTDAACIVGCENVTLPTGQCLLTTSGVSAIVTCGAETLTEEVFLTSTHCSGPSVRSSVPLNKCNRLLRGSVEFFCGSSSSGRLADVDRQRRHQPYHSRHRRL
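Steps: dispense cruzain (1.5 nM final) in acetate buffer pH 5.5 with DTT and 0.01% Triton X-100; pin-transfer compounds; incubate 15 min RT; add Z-FR-AMC (2 uM final); read fluorescence every 30 s, using the 60 s intensity change.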
Cruzain noTriton – cruzain (T. cruzi) inhibition without detergent; P25779; purified cruzain, Z-FR-AMC fluorescence, no detergent; Potency, µM, for inactives: max response, negative = inhibition, actives largely listed as inhibitors; 2.3% of 200,000 active;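 further: plate controls were enzyme without inhibitor for no effect and buffer without enzyme for full effect; nearly all actives have a fitted effect of over 40% in size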
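Detergent-free condition (0.00005% Triton X-100) in acetate buffer pH 5.5 with DTT. 1.5 nM enzyme and compound were pre-mixed 15 min, then 2 uM Z-FR-AMC substrate added; reaction progress from fluorescence change between first and third reads (60 s).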
Active calls of the source: *; ? = inconclusive; ! = not confirmed by another sample. The call rests on the fitted dose curve; in most records, active means well fitted curve in the direction sought with a large enough effect; inconclusive means small, poorly fitted or top-dose-only effect, or another doubt; inactive means no such curve, though single readings can be large; an effect the other way counts as inactive or inconclusive. Potency means the concentration at half of the fitted maximal effect.

SMILES	Cruzain inh Det	Cruzain noTriton
Cc1ccc(CNC(=O)CNS(=O)(=O)c2cccs2)cc1	-0.2%	-9.1%
COc1ccc(-c2cc(-c3ccccc3)nc(SCC(=O)Nc3ccccc3C)c2C#N)cc1	-1.1%	-5.7%
CCN(CC)c1ccc(N2C(=O)/C(=C\c3cccs3)SC2=S)cc1	-3.3%	25.1µM*
CCc1ccc(NC(=O)c2ccc3c(c2)c(C)c(C)n3Cc2ccccc2)cc1	1.7%	12.6µM*
CN(C)CN1CSC(=S)N(CN(C)C)C1	3.0%	11.2%
CCN(CC)S(=O)(=O)c1cccc(C(=O)OCC(=O)Nc2ccc3c(c2)c2ccccc2n3CC)c1	-4.2%	7.94µM*
Cc1cccc(NC(=S)NC(NC(=O)c2ccco2)C(Cl)(Cl)Cl)c1 (stereo not given)	3.16µM*	1.7%
Cc1ccc(SCc2ccc(C(=O)Nc3cccc([N+](=O)[O-])c3)cc2)cc1	4.8%	20µM*
COc1cc(-c2ccc(N=Nc3ccc4c(S(=O)(=O)O)cc(S(=O)(=O)O)c(N)c4c3O)c(OC)c2)ccc1N=Nc1ccc2c(S(=O)(=O)O)cc(S(=O)(=O)O)c(N)c2c1O	25.1µM*!	?
Cc1ccc(NC(=O)CSc2nnnn2-c2ccc3c(c2)OCO3)cc1C	3.6%	25.1µM*
Nc1c(S(=O)(=O)O)cc(Nc2cccc(S(N)(=O)=O)c2)c2c1C(=O)c1ccccc1C2=O	-6.8%	17.4%
COc1ccccc1Nc1nc(-c2c(C)[nH]c3ccccc23)cs1	-5.1%	25.1µM*
CCOc1ccc(C2C(C#N)=C(N)N(c3sc4c(c3C#N)CCCC4)C3=C2C(=O)CCC3)cc1 (stereo not given)	-3.4%	-5.8%
Cc1ccc(CN2CCSc3ccc(C(=O)NCC(C)c4ccccc4)cc32)cc1 (stereo not given)	-6.0%	-9.2%
CCCCC/C=C\C/C=C\C/C=C\CCCCC(=O)NC(C)C(=O)O (stereo not given)	-1.6%	4.6%
Cc1ccc(-n2ncc3c(Nc4cccc(C)c4C)ncnc32)cc1	-0.5%	5.5%
O=c1c(O)cc(C2Oc3cc(O)cc(O)c3CC2O)cc2c(C3Oc4cc(O)cc(O)c4CC3O)cc(O)c(O)c12 (stereo not given)	25.1µM*	-22.3%
COc1ccc(CC(=O)NCCS(=O)(=O)N2CCN(c3ccccc3F)CC2)cc1OC	-1.4%	1.3%
O=C1c2ccccc2C(O)(O)[C@@]1(O)[C@]1(O)C(=O)c2ccccc2C1(O)O	0.6%	-5.0%
COc1ccc(CCn2c(C)cc(C(=O)CSc3nnc(N)s3)c2C)cc1	-3.3%	?
Oc1ccc(Cl)cc1-c1cc(-c2cccc(Br)c2)n[nH]1	-3.5%	12.6µM*
O=C(C1CCN(S(=O)(=O)Cc2ccccc2)CC1)N1CCN(c2cccc(C(F)(F)F)c2)CC1	-3.3%	-3.1%
O=C(CCCn1c(=O)c2cccn2c2ccccc21)Nc1cccc(Cl)c1	-8.5%	7.4%
Cn1c(C(=O)NCCN2CCc3ccccc3C2)cc2c(=O)n(C)c3ccccc3c21	25.1µM*	?
O=C(N/N=C/c1cccc([N+](=O)[O-])c1)c1ccc(COc2ccccc2-c2ccccc2)cc1	-6.6%	20µM*
SMILES	Cruzain inh Det	Cruzain noTriton
O=C(NCCCc1nc2ccccc2n1Cc1ccc(F)cc1)C1CCCCC1	-6.5%	-5.8%
O=C(NCCCc1nc2ccccc2n1Cc1ccccc1)C1CCCCC1	-6.1%	-6.9%
COc1ccc(C=C(c2ccc(OC)cc2)c2ccc(OC)cc2)cc1	-21.5%	12.6µM*
N#Cc1nc(-c2ccco2)oc1N1CCN(c2cccc(Cl)c2)CC1	-21.7%	?
CCSc1nnc(NC(=O)c2ccccc2)s1	-2.2%	4.6%
Cc1ccc(NC(=O)CSc2nn(-c3ccc(Cl)cc3)c(=S)s2)cc1S(=O)(=O)N(C)C	-1.6%	?
CC1Cc2cc(S(=O)(=O)CCC(=O)Nc3ccc(F)cc3Cl)ccc2N1C(=O)C1CC1 (stereo not given)	-4.1%	-7.2%
Cc1ccc(CN2CCSc3ccc(C(=O)NCc4ccc(OC(C)C)cc4)cc32)cc1	-5.0%	3.2%
CC(=O)c1cccc(NC(=O)CN2C(=O)c3cccnc3Sc3ccccc32)c1	-7.5%	-10.5%
CC(C)(C)C1CCc2oc3ccc(NS(=O)(=O)c4ccc(C(=O)O)cc4)cc3c2C1 (stereo not given)	-24.3%	?
CCOC(=O)c1c(-c2ccccc2)oc2ccc(NS(=O)(=O)c3ccc(C)cc3)cc12	0.4%	?
Cc1c(/C=C(\C#N)c2nn(-c3ccccc3)c(N)c2C#N)c2ccccc2n1Cc1ccc(F)cc1	-1.2%	3.98µM*
Cc1ccc(NC(=S)NC(NC(=O)c2ccccc2)C(Cl)(Cl)Cl)c(C)c1 (stereo not given)	-9.4%	5.8%
CCOC(=O)C1=C(N)n2c(s/c(=C\c3cccs3)c2=O)=C(C(=O)OCC)C1c1cccs1 (stereo not given)	-4.2%	2µM*
Cc1nn2c(N)c(C#N)cnc2c1-c1ccccc1	-4.8%	9.6%
CCOC(=O)c1cc(S(=O)(=O)N2CCN(c3ccc(F)cc3)CC2)[nH]n1	-2.2%	6.7%
CC(=O)C1=C(C)NC(SCC(=O)c2ccc(F)cc2)=C(C#N)C1c1ccco1 (stereo not given)	-17.1%	-17.4%
O=C(Nc1nnc(SCc2ccccc2)s1)c1cc2c(s1)CCCC2	-2.1%	?
CCOc1ccc(NC(=O)C2CC(=O)N(CC)C(=Nc3ccc4c(c3)OCO4)S2)cc1 (stereo not given)	-3.1%	-9.7%
Cc1ccc2c(C(=O)CSc3ccccc3)c(C)[nH]c2c1	2.2%	12.6µM*
Cc1ccc(S(=O)(=O)c2nnn3c2nc(NCCc2ccccc2)c2sccc23)cc1	0.0%	0.3%
C=CC(=O)OCC(CO)(COC(=O)C=C)COC(=O)C=C	5.7%	22.9%
O=c1c(O)c(-c2ccccc2)oc2cc(O)cc(O)c12	-0.5%	-0.8%
CCOc1ccc(CNC(=O)Cn2cc3c(n2)-c2c(oc(C(=O)N4CCOCC4)c2C)CC3)cc1	-3.9%	?
Cc1ccc(-n2nnnc2SCC(=O)NC(=O)Nc2ccc3c(c2)OCCO3)cc1	-2.8%	-12.4%
SMILES	Cruzain inh Det	Cruzain noTriton
COc1ccc(Cl)cc1NC(=O)CCc1c(C)nc2c(c1C)c(=O)n(C)c(=O)n2C	0.6%	0.5%
CCN(CC)c1ccc(C2Nc3cccc4cccc(c34)N2)c(O)c1	-8.9%	12.6µM*
O=C(O)c1ccc(/C=N/NC(=O)c2cc(-c3cccs3)nc3ccccc23)cc1	-10.2%	12.7%
CC(=O)c1ccc(NC(=O)c2ccc3nc(-c4ccco4)c(-c4ccco4)nc3c2)cc1	14.1µM*	?
O=S(=O)(Nc1nc2ccccc2nc1Nc1cccc(S(=O)(=O)N2CCCCC2)c1)c1ccccc1	-10.5%	15.8µM*
COc1ccc(NS(=O)(=O)c2cc3[nH]c(=O)c(=O)[nH]c3cc2C)cc1OC	-2.0%	-11.9%
Cc1nn(C)cc1C1C(C#N)=C(N)N(c2cccnc2)C2=C1C(=O)CCC2 (stereo not given)	-3.0%	-16.5%
N=c1ccn2c(n1)O[C@H]1[C@@H](O)[C@@H](CO)O[C@H]12	5.2%	-5.8%
COc1ccc(N2C(=O)CS(=O)(=O)C23C(=O)N(Cc2ccc(F)cc2)c2ccc(C)cc23)cc1 (stereo not given)	-2.8%	3.16µM*
N#C[C@H]1CN[C@H](N)N[C@@H]1N	2.0%	3.9%
COc1ccc2[nH]cc(CCNc3nc(-c4cccnc4)nc4ccccc34)c2c1	0.4%	-0.9%
Cc1oc(-c2ccc(C(=O)NCc3ccccc3)cc2)nc1CS(=O)(=O)c1ccccc1	-5.9%	?
ClC1=C(Cl)C2(Cl)C3C4CC(C5OC45)C3C1(Cl)C2(Cl)Cl (stereo not given)	-2.2%	1.58µM*
O=C(CSc1nnc(-c2ccc(F)cc2)o1)c1ccc2c(c1)OCCO2	1.8%	12.6µM*
COC(=O)[C@@H]1O[C@@H](SCCN)[C@@H](O)[C@H](O)[C@H]1O	2.5%	-6.7%
